The source made the active and inactive calls. How the source made its calls: active means hit-call score of the fitted dose curve at least 0.9, where 1 is the maximum; inactive means score below 0.9.
Molecular target: Aryl hydrocarbon receptor (Homo sapiens) (UniProt P35869)
Test: ATG_Ahr_CIS: Attagene CIS-FACTORIAL HepG2 Assay for human Aryl Hydrocarbon Receptor (Ahr) (AID 2282930)
Conditions: HepG2 AhR cis-factorial reporter transcription; actives raise or lower the signal
Procedure: ATG_CIS is a cell-based, multiplexed-readout assay that uses HepG2, a human liver cell line, with measurements taken at 24 hours after chemical dosing in a 24-well plate.ATG_Ahr_CIS is one of 52 assay component(s) measured or calculated from the ATG_CIS assay. It is designed to make measurements of mRNA induction, a form of inducible reporter, as detected with fluorescence intensity signals by Reverse transcription polymerase chain reaction (RT-PCR) and Capillary electrophoresis technology.Data from the assay component ATG_Ahr_CIS was analyzed into 1 assay endpoint. This assay endpoint, ATG_Ahr_CIS, was analyzed with bidirectional fitting relative to DMSO as the negative control and baseline of activity. Using a type of inducible reporter, measures of mRNA for gain or loss-of-signal activity can be used to understand the reporter gene at the transcription factor-level as they relate to the gene AHR. Furthermore, this assay endpoint can be referred to as a primary readout, because this assay has produced multiple assay endpoints where this one serves a reporter gene function. To generalize the intended target to other relatable targets, this assay endpoint is annotated to the dna binding intended target family, where the subfamily is basic helix-loop-helix protein.
Human liver HepG2 cells are transiently transfected with multiple reporter transcription units (MRTUs) in 6-well plates using FuGene 6 reagent (Roche; 3 ml FuGene/1 mg DNA). The MRTU constructs are regulated by a cis-regulating element (promoter). […] A major difference between the CIS and TRANS system is that in CIS activities of endogenous TFs are measured, whereas the TRANS assay evaluates changes in activities of exogenous, chimeric NR-Gal4 proteins. […] At the end of 24 hour incubation, total RNA was isolated using TriZol reagent (Invitrogen). The isolated RNA is then reverse-transcribed using oligo(dT) primer and Mo-MLV reverse transcriptase (Invitrogen) with DNAse I (Ambion) treatment for 30 min. The one-tenth of the produced cDNA was amplified by PCR using Taq DNA polymerase (Invitrogen) and two reporter sequence-specific primers. The PCR products were fluorescently labeled by primer extension with 6-arboxyfluorescein (6-FAM) 5'-labeled reporter sequence-specific primer (2 min at 95 C, 20 s at 68 C and 10 min at 72 C) and these products were digested with 5U of HpaI (New England Biolabs) for 2h at 37 C. […] The raw capillary electrophoresis data was processed using Attagraph software (Attagene).

Chain of Aryl hydrocarbon receptor (Homo sapiens) (P35869 whole entry, looked up): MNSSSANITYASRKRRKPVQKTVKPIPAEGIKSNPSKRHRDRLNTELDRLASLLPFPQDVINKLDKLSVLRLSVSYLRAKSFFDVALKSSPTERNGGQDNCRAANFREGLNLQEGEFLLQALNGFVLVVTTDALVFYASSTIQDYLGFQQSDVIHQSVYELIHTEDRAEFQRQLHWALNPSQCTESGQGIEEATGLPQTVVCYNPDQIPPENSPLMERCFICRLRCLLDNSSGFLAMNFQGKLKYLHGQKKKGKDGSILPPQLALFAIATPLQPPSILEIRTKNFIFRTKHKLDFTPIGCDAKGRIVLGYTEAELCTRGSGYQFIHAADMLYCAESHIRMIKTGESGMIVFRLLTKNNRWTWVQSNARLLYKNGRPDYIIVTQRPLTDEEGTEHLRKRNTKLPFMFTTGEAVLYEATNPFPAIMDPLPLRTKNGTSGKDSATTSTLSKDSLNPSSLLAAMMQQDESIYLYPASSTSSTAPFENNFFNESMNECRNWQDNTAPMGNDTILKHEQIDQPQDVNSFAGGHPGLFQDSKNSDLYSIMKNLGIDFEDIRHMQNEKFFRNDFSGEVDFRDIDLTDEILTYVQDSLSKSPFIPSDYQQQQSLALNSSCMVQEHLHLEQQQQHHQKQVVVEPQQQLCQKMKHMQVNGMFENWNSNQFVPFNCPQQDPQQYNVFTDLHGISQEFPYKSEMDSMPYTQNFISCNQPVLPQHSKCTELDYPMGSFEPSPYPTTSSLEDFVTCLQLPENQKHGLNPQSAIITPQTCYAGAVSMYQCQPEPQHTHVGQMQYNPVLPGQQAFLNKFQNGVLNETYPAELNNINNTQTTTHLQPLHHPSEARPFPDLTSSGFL

Row | Compound | outcome | AC50
1 | C=CC(=O)NCOCC(C)C | inactive | –
2 | C#C[C@]1(O)CC[C@H]2[C@@H]3CCC4=Cc5oncc5C[C@]4(C)[C@H]3CC[C@@]21C | inactive | –
3 | CCCCC(CC)COCCC#N (stereo not given) | inactive | –
4 | CC(C)=CCC[C@](C)(O)[C@@H]1CC=C(C)CC1 | inactive | –
5 | CN(C)CCOCCN(C)C | inactive | –
6 | C=CC(C)(C)O | inactive | –
7 | O=c1cc(-c2ccccc2)oc2cc(O)cc(O)c12 | – | 5.85 µM (active)
8 | c1ccc2[nH]ccc2c1 | – | 14.6 µM (active)
9 | CC(C)(C)c1cc(CCC(=O)NN)cc(C(C)(C)C)c1O | inactive | –
10 | OCc1cccnc1 | inactive | –
11 | CCCCCCCCC | inactive | –
12 | CC(C)(C)C(=O)c1ccccc1 | inactive | –
13 | COc1cc(C)cc(O)c1 | inactive | –
14 | O=CCCc1ccccc1 | inactive | –
15 | CN1Cc2c(N)cccc2C(c2ccccc2)C1 (stereo not given) | – | 59.1 µM (active)
16 | O=[N+]([O-])c1cc(C(F)(F)F)ccc1Cl | inactive | –
17 | CC(C)=CCC/C(C)=C/COC=O | inactive | –
18 | Nc1cc(Cl)c(O)c(Cl)c1 | inactive | –
19 | CCCc1ccccc1O | – | 23.9 µM (active)
20 | O=C(O)c1cccc([N+](=O)[O-])c1 | inactive | –

Row | Compound | outcome | AC50
21 | Nc1cccc(S(=O)(=O)c2cccc(N)c2)c1 | inactive | –
22 | CSc1nc(NC2CC2)nc(NC(C)(C)C)n1 | inactive | –
23 | Fc1c(F)c(F)c(Br)c(F)c1F | inactive | –
24 | COc1c(Cl)c(Cl)c(Cl)c(Cl)c1Cl | inactive | –
25 | C=CC(=O)OCCOCCOCC | inactive | –
26 | CC1CCC(C(C)(C)O)CC1 (stereo not given) | inactive | –
27 | NC(=O)Nc1ccc(Cl)cc1 | inactive | –
28 | C[C@H]1C[C@@H]2[C@H]([C@@H](O)C[C@@]3(C)[C@H]2CC[C@]3(O)C(=O)CO)[C@@]2(C)C=CC(=O)C=C12 | inactive | –
29 | CC(=O)O[C@]1(C(C)=O)CC[C@H]2[C@@H]3C[C@H](C)C4=CC(=O)CC[C@]4(C)[C@H]3CC[C@@]21C | inactive | –
30 | CN(C)CCCN | inactive | –
31 | Cc1ccc2n[nH]nc2c1 | – | 16.3 µM (active)
32 | O=S(=O)(O)c1cccc2c(S(=O)(=O)O)cccc12 | inactive | –
33 | BrC1CCC(Br)C(Br)CCC(Br)C(Br)CCC1Br (stereo not given) | inactive | –
34 | O=C(O)CCCCC1CCSS1 (stereo not given) | inactive | –
35 | CCCCO | inactive | –
36 | CC(C#N)(CCC(=O)O)N=NC(C)(C#N)CCC(=O)O (stereo not given) | inactive | –
37 | CC(CN1c2ccccc2Sc2ccccc21)N(C)C (stereo not given) | inactive | –
38 | O=Nc1ccc(Nc2ccccc2)cc1 | – | 33.4 µM (active)
39 | Cc1ccc(C=O)cc1 | inactive | –
40 | CCCCNC(=O)NS(=O)(=O)c1ccc(N)cc1 | inactive | –

— PubChem BioAssay (EPA / NIEHS)
